Assay results from the supplement of paper PMC10127200.
Structures can show the parent of a compound that is named as a salt.

Key:
Test in all cases: Euclidean distance of Cell Painting phenotypic profile (signed KS, 77 features) to DMSO centroid (dimensionless distance); 5 or 10 uM (library dependent); higher = stronger phenotypic change vs DMSO (phenoactivity)
Conditions in all cases: 48 h
786-O = test system: 786-O
Outline: (§1)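 Five cancer lines, together with a healthy fibroblast line, received library compounds for 48 h at a library-dependent 10 or 5 uM and 0.1% DMSO final. Harmony then derived 77 features from confocal 20X images (9 fields/well) of the stained cells, scoring each as a signed Kolmogorov-Smirnov statistic against same-plate vehicle wells. After plate-position correction, correlation weighting and replicate averaging at the top dose, phenoactivity was taken as each profile's Euclidean distance to the median vehicle profile.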

A549 = test system: A549
Outline: as §1

DU145 = test system: DU145
Outline: as §1

FB = test system: FB
Outline: as §1

HEPG2 = test system: HEPG2
Outline: as §1

OVCAR4 = test system: OVCAR4
Outline: as §1

O=C(O)C1CSCN1 (centres undefined) [Timonacic]
Euclidean distance (786-O): 1.39
Euclidean distance (A549): 0.753
Euclidean distance (DU145): 0.835
Euclidean distance (FB): 0.853
Euclidean distance (HEPG2): 0.578
Euclidean distance (OVCAR4): 1.18

C=CCN1CCCC1CNC(=O)c1cc2nn[nH]c2cc1OC (centres undefined) [Alizapride HCl]
Euclidean distance (786-O): 0.796
Euclidean distance (A549): 1.43
Euclidean distance (DU145): 1.04
Euclidean distance (FB): 1.13
Euclidean distance (HEPG2): 1.28
Euclidean distance (OVCAR4): 0.984

CC(C)NC[C@@H](C(=O)N1CCN(c2ncnc3c2[C@H](C)C[C@H]3O)CC1)c1ccc(Cl)cc1
Euclidean distance (786-O): 2.01
Euclidean distance (A549): 1.92
Euclidean distance (DU145): 1.44
Euclidean distance (FB): 2.24
Euclidean distance (HEPG2): 1.1
Euclidean distance (OVCAR4): 1.13

C[C@H](CCC(=O)O)[C@H]1CC[C@H]2[C@@H]3CC[C@@H]4C[C@H](O)CC[C@]4(C)[C@H]3C[C@H](O)[C@]12C [Deoxycholic acid]
Euclidean distance (786-O): 0.886
Euclidean distance (A549): 0.94
Euclidean distance (DU145): 0.997
Euclidean distance (FB): 0.74
Euclidean distance (HEPG2): 0.87
Euclidean distance (OVCAR4): 1.36

CN(C)CCOC(=O)C(c1ccccc1)C1(O)CCCC1 (centres undefined) [Cyclopentolate Hydrochloride]
Euclidean distance (786-O): 1.16
Euclidean distance (A549): 0.28
Euclidean distance (DU145): 0.841
Euclidean distance (FB): 1.15
Euclidean distance (HEPG2): 0.601
Euclidean distance (OVCAR4): 1.57

COc1cc2c(cc1OC)[C@@H]1Cc3ccc(OC)c(OC)c3CN1CC2 [Tetrahydropalmatine]
Euclidean distance (786-O): 0.584
Euclidean distance (A549): 0.856
Euclidean distance (DU145): 0.447
Euclidean distance (FB): 0.696
Euclidean distance (HEPG2): 0.585
Euclidean distance (OVCAR4): 0.757

CC(=O)O[C@H]1C[C@@]2(C)[C@@H](C[C@@H](O)[C@H]3[C@@]4(C)CC[C@@H](O)[C@@H](C)[C@@H]4CC[C@@]32C)/C1=C(\CCC=C(C)C)C(=O)O [Fusidate Sodium]
Euclidean distance (786-O): 1.27
Euclidean distance (A549): 0.59
Euclidean distance (DU145): 1.88
Euclidean distance (FB): 1.32
Euclidean distance (HEPG2): 0.533
Euclidean distance (OVCAR4): 1.2

CCC/N=C1\S/C(=C\c2ccc(OC[C@H](O)CO)c(Cl)c2)C(=O)N1c1ccccc1C [Ponesimod]
Euclidean distance (786-O): 1.96
Euclidean distance (A549): 1.39
Euclidean distance (DU145): 0.669
Euclidean distance (FB): 1
Euclidean distance (HEPG2): 1.32
Euclidean distance (OVCAR4): 1.26

NCC(=O)O [Glycine]
Euclidean distance (786-O): 1.61
Euclidean distance (A549): 0.971
Euclidean distance (DU145): 0.929
Euclidean distance (FB): 1
Euclidean distance (HEPG2): 0.776
Euclidean distance (OVCAR4): 1.93

Cc1ccc2c(c1)C(=O)C1(O)CCN(c3ccccc3)C1=N2 (single isomer, unassigned; (-)) [(-)-Blebbistatin]
Euclidean distance (786-O): 1.29
Euclidean distance (A549): 1.46
Euclidean distance (DU145): 1.36
Euclidean distance (FB): 1.03
Euclidean distance (HEPG2): 1.13
Euclidean distance (OVCAR4): 1.46

COC(=O)C1=C(C)NC(C)=C(C(=O)OC2CCCN(Cc3ccccc3)C2)C1c1cccc([N+](=O)[O-])c1 (centres undefined) [Benidipine HCl]
Euclidean distance (786-O): 1.39
Euclidean distance (A549): 0.86
Euclidean distance (DU145): 0.823
Euclidean distance (FB): 0.926
Euclidean distance (HEPG2): 0.713
Euclidean distance (OVCAR4): 1.45

O=C1[C@H](Cc2ccc(O)cc2)N2C(=O)CCN(C(=O)NCc3ccccc3)[C@H]2CN1Cc1cccc2ccccc12
Euclidean distance (786-O): 2.87
Euclidean distance (A549): 2.53
Euclidean distance (DU145): 1.39
Euclidean distance (FB): 3.88
Euclidean distance (HEPG2): 1.43
Euclidean distance (OVCAR4): 2.09

CNC(=O)c1cnn(-c2nc(N)c3ncn([C@@H]4O[C@H](CO)[C@@H](O)[C@H]4O)c3n2)c1 [Regadenoson]
Euclidean distance (786-O): 0.517
Euclidean distance (A549): 0.628
Euclidean distance (DU145): 0.867
Euclidean distance (FB): 1.43
Euclidean distance (HEPG2): 1.32
Euclidean distance (OVCAR4): 0.995

COC1CCN(C(=O)c2cc(Cc3n[nH]c(=O)c4ccccc34)ccc2F)CC1
Euclidean distance (786-O): 1.09
Euclidean distance (A549): 1.25
Euclidean distance (DU145): 1.32
Euclidean distance (FB): 1.5
Euclidean distance (HEPG2): 1.36
Euclidean distance (OVCAR4): 1.3

CC[N+](CC)(CC)CC [Tetraethylammonium bromide]
Euclidean distance (786-O): 1.58
Euclidean distance (A549): 0.816
Euclidean distance (DU145): 0.857
Euclidean distance (FB): 0.968
Euclidean distance (HEPG2): 1.11
Euclidean distance (OVCAR4): 0.715

NC(=O)c1cc[n+](CC2=C(C(=O)O)N3C(=O)[C@@H](NC(=O)[C@@H](c4ccccc4)S(=O)(=O)[O-])[C@H]3SC2)cc1 [Cefsulodin sodium]
Euclidean distance (786-O): 1.11
Euclidean distance (A549): 0.966
Euclidean distance (DU145): 1.58
Euclidean distance (FB): 1.06
Euclidean distance (HEPG2): 0.633
Euclidean distance (OVCAR4): 1.15

Cc1cc(-c2ncc(CC(=O)Nc3ccc(-c4cnccn4)cn3)cc2C)ccn1
Euclidean distance (786-O): 1.05
Euclidean distance (A549): 1.24
Euclidean distance (DU145): 0.884
Euclidean distance (FB): 0.878
Euclidean distance (HEPG2): 0.741
Euclidean distance (OVCAR4): 0.931

Nc1nc(=O)[nH]cc1F [Flucytosine]
Euclidean distance (786-O): 1.25
Euclidean distance (A549): 1.12
Euclidean distance (DU145): 0.998
Euclidean distance (FB): 1.16
Euclidean distance (HEPG2): 0.392
Euclidean distance (OVCAR4): 0.975

Cc1cc(C(=O)Nc2nc3cccc(Cl)c3n2[C@@H]2CCCCN(C(=O)/C=C/CN(C)C)C2)ccn1 [Nazartinib (EGF816. NVS-816)]
Euclidean distance (786-O): 1.87
Euclidean distance (A549): 1.93
Euclidean distance (DU145): 1.67
Euclidean distance (FB): 3.18
Euclidean distance (HEPG2): 2.99
Euclidean distance (OVCAR4): 1.9
